# Screens from PubChem BioAssay.
# Most compounds without a hit are left out; they make up all but 5.7% or so of the library.
# rCAG binder = r(CAG) repeat RNA binding | inhibition, % at 3 µM | TO-PRO-1 dye displacement fluorescence | AID 651821 | hit rate 1.3% among 370,000;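 active = inhibition above the plate cutoff, the mean of all test compounds on that plate plus 3 SD, cut at about 35% in these data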;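 note: 0% = DMSO alone and 100% = 100 µM mitoxantrone as full dye displacement; higher means more dye released from RNA so lower well fluorescence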
# GRIN3A LBD mod = modulates the human NR3A ligand-binding domain; NR3A LBD differential scanning fluorimetry, Tm shift; 0% = protein alone, 100% = glycine-bound protein; Tm shift relative to glycine control, % at 25 µM; hit rate 2.5% among 340,000; AID 1259313;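 active = melting temperature shift of at least 10% of the positive control shift, at one fixed dose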
# MPTP block = permeability transition pore inhibition; isolated mouse mitochondria, Ca2+ swelling absorbance, 30 min; inhibition, % at 10 µM; hit rate 1.4% among 360,000;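 active = inhibition of 50% or more, scaled per plate between neutral and stimulator controls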;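 note: 0% = DMSO wells given calcium and 100% = 1 mM EGTA wells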
# Myeloid diff MLP = promotes myeloid progenitor differentiation; ER-HoxA9 myeloid progenitors, lysozyme-GFP differentiation, flow cytometry; calls only at 10 µM; hit rate 1% among 360,000; AID 624256;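 active = normalized GFP-positive differentiation at or above the plate's own cutoff, the solvent-only control mean plus 3 SD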;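 note: cells exposed to compound for four days before flow analysis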
# FAS TE block = FAS thioesterase (human) inhibition | hit rate 0.67% among 360,000 | recombinant FAS-TE, OMFH fluorogenic substrate, fluorescence endpoint | inhibition, % at 15 µM | P49327;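 active = compounds whose normalised, plate-corrected inhibition of enzyme fluorescence in the single-dose primary screen is 50% or more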;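 note: 0% = DMSO with enzyme and 100% = substrate without enzyme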
# Starred values were filed as active, the others as inactive; i = inactive; ? = inconclusive; nt = no result given; + = active, no number.
SMILES,rCAG binder,GRIN3A LBD mod,MPTP block,Myeloid diff MLP,FAS TE block
O=C(NCc1cccs1)c1cc2c(s1)CS(=O)(=O)C2,3,15*,2,i,-6
COC(=O)c1ccn(CC(=O)NC2CCCCC2)n1,1,0,0,+,-2
O=C(CS(=O)(=O)c1ccccc1)Nc1ccccc1Br,1,-3,0,i,-4
O=C(Nc1ccc(Cl)cc1)c1cc(S(=O)(=O)N2CCOCC2)cs1,5,-4,14,i,10
C=CCc1cccc(/C=N/NC(=O)CNc2ccccc2OC)c1O,4,13*,40,i,25
c1ccc(Cn2nnnc2C(c2cccs2)N2CCc3ccccc3C2)cc1 (stereo not given),nt,16*,1,i,29
Cc1nn(-c2ccccc2Cl)c(Cl)c1/C=N/Nc1cccc(C(=O)O)c1,19,10*,0,i,32
CCc1c(C)sc2nc3c(C(=O)N4CCOCC4)cc(C(=O)c4cc(F)ccc4O)cn3c(=O)c12,4,-3,1,i,18
O=C(Nc1ccccc1)c1ccsc1,2,-4,2,i,-9
COc1ccc(CCC(=O)Nc2ncc(C)s2)cc1,-2,0,1,i,0
C#CCSc1n[nH]c(-c2ccco2)n1,0,-4,0,+,-8
Cc1cccc(COc2ccc(/C=N/NC(=O)c3nnn(-c4nonc4N)c3CN3CCCCC3)cc2)c1,5,13*,2,i,16
COc1ccc2c3c([nH]c2c1)[C@H]1C[C@H]2[C@H](C[C@@H](O)[C@H](OC)[C@H]2C(=O)O)CN1CC3,3,3,1,i,-1
Cc1oc(-c2ccc(Cl)cc2)nc1CN1CCCC(C(=O)NCc2ccco2)C1 (stereo not given),-10,-1,-2,+,3
COc1ccc(-c2cccc(NS(=O)(=O)c3cc([N+](=O)[O-])ccc3C)c2)nn1,29,3,-1,i,20
Cc1ccc(C)c(N2CCN(C(=O)c3ccc(CSc4nc5ccncc5[nH]4)cc3)CC2)c1,6,-4,0,+,-43
COc1cc2c(cc1OC)C(COc1ccc(F)cc1)NCC2 (stereo not given),1,271*,0,?,-4
COC(=O)[C@]12C[C@H](CC(=O)NCCCN3CCCC3=O)C(=O)N(Cc3ccc4c(c3)OCO4)C1=C[C@H](C(C)(C)C)O[C@@H]2C,-1,nt,nt,nt,nt
Nc1ccc(-c2nc3ccc(-c4nc5ccccc5o4)cc3[nH]2)cc1,14,18*,0,i,1
CCC(C)c1ccc(O)c(NC(=S)NC(=O)c2cccnc2)c1 (stereo not given),-3,-4,0,i,5
COc1ccccc1OCc1nnc(SCC(=O)N2CCCC2)o1,0,-2,0,i,-6
S=c1[nH]nc(-c2ccncc2)n1/N=C/C=C/c1ccco1,15,0,1,i,-4
CCOc1ccc2nc(N/C(N)=N/C(=S)Nc3cccc(C)c3)nc(C)c2c1,18,23*,1,i,19
CN(C)S(=O)(=O)N1C(=O)c2ccccc2C1=O,1,4,2,i,-7
O=c1c2cc(N3CCOCC3)ccc2[nH]c(=S)n1Cc1cccc(Cl)c1,2,31*,1,i,7
SMILES,rCAG binder,GRIN3A LBD mod,MPTP block,Myeloid diff MLP,FAS TE block
Oc1cccc(Nc2nc(-c3ccccc3Cl)nc3ccccc23)c1,5,17*,1,i,7
N#Cc1c(-c2ccco2)nc(SCc2ccc(F)cc2)[nH]c1=O,50*,-30,26,i,7
Cc1ccc2c(Cl)c(C(=O)NCC3CCCO3)sc2c1 (stereo not given),-3,-2,-1,i,0
COc1ccc(O)cc1CN1CCN(c2ncc(Cc3ccccc3)cn2)CC1,3,nt,4,i,nt
C/C(=N/Nc1ccnc2cc(Cl)ccc12)c1ccc(N)cc1,12,-2,6,i,2
COc1ccc(S(=O)(=O)N2CCCC2CNC(=O)C(=O)NC2CCCC2)cc1 (stereo not given),4,nt,1,i,-5
Nc1[nH]c(=O)ncc1-c1ccc([N+](=O)[O-])cc1,3,nt,nt,nt,nt
CN1C(=O)N(S(=O)(=O)c2ccc(F)c(F)c2F)C(=O)C1(C)C,0,4,2,+,-3
CCOC(=O)CCc1c(C)nc(SCc2ccc(C(=O)O)cc2)c(C#N)c1C,3,1,0,i,-5
CCOC(=O)Cc1csc(NC(=O)Nc2cccc(OC)c2)n1,26,14*,10,i,1
CCc1cccc2sc(NC(=O)C3CC3)nc12,3,12*,-1,i,-2
